Screening results: PubChem, National Center for Advancing Translational Sciences (NCATS)
Hits are enriched below; roughly 3.8% of the tested compounds scored in any of these assays.
ATXN2 expr inh: inhibitors of ATXN2 expression; HEK-293 ATXN2-luciferase reporter, luminescence, 24 h; Potency, µM (top dose mostly 57 µM), most hits filed as inhibitors; 360,000 compounds, 0.72% hits; further: nearly all actives have a fitted effect of over 55% in size
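qHTS (up to 57 uM final) was run with 24 h compound exposure of reporter cells at 37 °C. Each well was multiplexed: SteadyGlo luminescence measured ATXN2-luciferase expression after a fluorogenic Gly-Phe-AFC viability readout (25 uM final).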
HepG2 tox: kills HepG2 cells in TGF-b inhibitor counter-screen. HepG2 CAGA-GFP viability, ATP luminescence, 18 h. Potency, µM (highest dose often 46.1 µM), usual class: cytotoxic. 410,000 compounds, 0.76% hits. AID 588856
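HepG2 CAGA-GFP cells (1000/well, DMEM with 1% FBS) received compound, then TGF-beta at 500 pg/mL final, and were incubated 18 hours at 37 degrees C. Viability was read by CellTiter-Glo luminescence. Media-only wells were set as complete cell-killing and DMSO as no toxicity.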
A549 viability: counter-screen for Nrf2 inhibitors: cytotoxicity in A549 cells; 390,000 compounds, 0.16% hits; Potency, µM (doses to about 46 µM), actives largely listed as inhibitors; A549 ARE-Fluc cells, CellTiter-Fluor viability, 18-24 h
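A549 ARE-Fluc cells in 5% FBS OPTI-MEM, 5000 cells/well, rested 2 h then exposed to compounds in concentration-response for 18-24 h at 37 °C. Viability by CellTiter-Fluor fluorescence (Ex 405/Em 525) after 30 min; luciferase luminescence (BugLite, 15 min, RT) read afterwards.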
TGFb inhibitor: TGF-b pathway inhibition | HepG2 CAGA-GFP TGF-b/SMAD3 reporter, GFP fluorescence, 18 h; TGF-beta stimulated, 500 pg/mL final | Potency, µM (series often up to 46.1 µM), usual class: inhibitors | 410,000 compounds, 1.2% hits | AID 588855; further: nearly all actives have a fitted effect of over 65% in size
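HEPG2 CAGA-GFP reporter cells (1000/well, DMEM with 1% FBS) received compounds, then recombinant TGF-beta at 500 pg/mL final for 18 hours at 37 degrees C. Per-cell GFP summed per well was normalised to unstimulated and stimulated DMSO controls before curve fitting.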
Nrf2 inh: blocks Nrf2 signaling; Potency, µM (series often up to 46 µM), usual class: inhibitors; A549 ARE-Fluc reporter, luciferase luminescence, 18-24 h; 360,000 compounds, 2.1% hits; further: nearly all actives have a fitted effect of over 60% in size
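Concentration-response testing used A549 ARE_Fluc cells at 5000 cells/well. Following an 18-24 h compound incubation, viability was read by fluorescence (Ex 405/Em 525) and luciferase output by luminescence.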
ATXN viability: cell viability loss in ATXN counter-screen; Potency, µM (series often up to 56.7 µM), most hits filed as cytotoxic; S2 cells (HEK-293 line with an ATXN2-luciferase reporter) viability, CellTiter-Fluor protease fluorescence, 24 h; 400,000 compounds, 0.49% hits; further: nearly all actives have a fitted effect of over 40% in size
Of the large screens only hits and unclear results are named; the others gave an inactive call; ! = not confirmed by another sample. The call rests on the fitted dose curve; in most records, active means well fitted curve in the direction sought with a large enough effect; inconclusive means small, poorly fitted or top-dose-only effect, or another doubt; inactive means no such curve, though single readings can be large; an effect the other way counts as inactive or inconclusive.

CC(Oc1ccc(Br)cc1)C(=O)N(C)CC(=O)Nc1ccc(N2CCOCC2)cc1 (stereo not drawn)	Nrf2 inh inconclusive
CC(C)C(C(=O)Nc1nccs1)N1C(=O)c2ccccc2C1=O (stereo not drawn)	HepG2 tox 6.3µM
CCOc1ccccc1-c1nc(CN2CCN(C(=O)c3ccco3)CC2)c(C)o1	none
C/C=C1\COC(C(=O)NCCOCCO)(C(F)(F)F)C=C1C=C1CCCCC1 (stereo not drawn)	TGFb inhibitor 13µM (no result: ATXN2 expr inh, ATXN viability)
COc1cn(CC(=O)Nc2ccc(F)cc2)c(CN2CCCCC2)cc1=O	none (no result: ATXN2 expr inh, Nrf2 inh, ATXN viability)
O=C(CCl)N=c1sccn1Cc1cccc2ccccc12	ATXN2 expr inh 0.0299µM, TGFb inhibitor inconclusive, ATXN viability inconclusive
CCCCOC(=O)CC(CC(=O)OCCCC)(OC(C)=O)C(=O)OCCCC	none (no result: HepG2 tox, A549 viability, TGFb inhibitor, Nrf2 inh)
Cc1ccc(NS(=O)(=O)c2ccc(-c3cnc(C4CC4)o3)cc2)cc1N(C)C	ATXN2 expr inh inconclusive, TGFb inhibitor 10µM (no result: Nrf2 inh)
COc1ccccc1N(CC(=O)N/N=C/c1c(O)ccc2ccccc12)S(C)(=O)=O	ATXN2 expr inh 8.91µM
COc1ccc(N2C3=C(CC4=C2CC(C)(C)CC4=O)C(=O)CC(C)(C)C3)cc1	ATXN2 expr inh 15.8µM, HepG2 tox 15.8µM, TGFb inhibitor inconclusive, Nrf2 inh inconclusive
CC1CCN(c2ccc(-c3cccc(NC(=O)C(F)(F)F)c3)nn2)CC1	ATXN2 expr inh inconclusive, HepG2 tox 20µM, Nrf2 inh inconclusive
Cc1cc(C)c2sc(N(CCCN(C)C)C(=O)c3ccc(Br)s3)nc2c1	ATXN2 expr inh 8.9µM, A549 viability inconclusive, TGFb inhibitor inconclusive, Nrf2 inh 15µM, ATXN viability 11µM
CN(Cc1ccccc1)C(=O)c1cccc(NC(=O)Cc2ccc(NC(=O)C3CCCN(C(=O)CCc4ccccc4)C3)cc2)c1 (stereo not drawn)	Nrf2 inh inconclusive
Cc1nn(C(=O)c2ccc(Cl)cc2)c(C)c1S(=O)(=O)N1CCCCCC1	none (no result: Nrf2 inh)
Fc1ccc(Nc2nc(SCc3cccc(F)c3)nc3ccccc23)cc1	HepG2 tox 13µM, TGFb inhibitor inconclusive (no result: ATXN2 expr inh, Nrf2 inh, ATXN viability)
CCN(CC)C(=O)C1=C(C)N(Cc2ccccc2)C(=O)C(CC(=O)NCc2ccco2)C1 (stereo not drawn)	ATXN viability inconclusive (no result: A549 viability, Nrf2 inh)
O=C(O)c1cn(C2CC2)c2cc(Cl)c(F)cc2c1=O	none (no result: HepG2 tox, A549 viability, TGFb inhibitor, Nrf2 inh)
O=C(N/N=C/c1ccc([N+](=O)[O-])o1)c1ccccc1-n1cccc1	ATXN2 expr inh inconclusive, TGFb inhibitor 10µM, Nrf2 inh inconclusive, ATXN viability inconclusive
CCC(=O)N(CCC(Cc1ccccc1)c1ccco1)Cc1ccco1 (stereo not drawn)	Nrf2 inh 16.4µM
Cc1ccc(OCC(=O)N(Cc2ccco2)Cc2ccco2)cc1	none (no result: ATXN2 expr inh, ATXN viability)
O=C(O)C1CCN(Cc2cnn(-c3ccccc3)c2-n2cccc2)CC1	none
COc1cc(N(C)C)c(OC)cc1C=O	none (no result: ATXN2 expr inh, A549 viability, Nrf2 inh, ATXN viability)
Cc1[nH]nc(SCC(=O)NC2CCCCC2)c1[N+](=O)[O-]	none (no result: ATXN2 expr inh)
O=C(CN1CSCC1=O)N1CCN(S(=O)(=O)c2cc(C(F)(F)F)ccc2Cl)CC1	none
Cc1ccc(Cl)cc1Nc1nc(-c2sc(NC(=O)C(C)(C)C)nc2C)cs1	Nrf2 inh 11.6µM, ATXN viability inconclusive
Cc1ccc(NC(=O)c2cccc(S(=O)(=O)N3CCCC3)c2)nc1	Nrf2 inh inconclusive
O=C(NCc1cccc(Br)c1)C1CC(c2ccccc2[N+](=O)[O-])=NO1 (stereo not drawn)	none
COC1=C(C)C(=O)C2=C(C1=O)C1C3CC4=C(C(=O)C(OC)=C(C)C4=O)C(CNC(=O)C(C)=O)N3C(C#N)C(C2)N1C (stereo not drawn)	ATXN2 expr inh inconclusive, HepG2 tox 7.1µM, A549 viability 9.2µM, TGFb inhibitor 0.14µM, Nrf2 inh 0.58µM, ATXN viability 0.15µM
O=C(C1CCN(c2ncnc3c2nc2n3CCCCC2)CC1)N1CCN(c2cccc(Cl)c2)CC1	TGFb inhibitor inconclusive, Nrf2 inh inconclusive, ATXN viability 18µM (no result: ATXN2 expr inh)
CCc1cc2c(N3CCN(c4ccccc4)CC3)ncnc2s1	ATXN2 expr inh inconclusive, Nrf2 inh 18.4µM
COc1cc(OC)c(OC)cc1CNC(=O)c1ccc(COc2ccccc2)cc1	Nrf2 inh 16µM
COCCNc1nc(NCc2ccc(NC(C)=O)cc2)c2sc(-c3ccccc3)cc2n1	ATXN2 expr inh 22.4µM, TGFb inhibitor inconclusive (no result: A549 viability, Nrf2 inh, ATXN viability)
Cc1ccc(S[C@@H](CCN2CC[C@H](NC(=O)OCc3ccccc3)CCC2=O)c2ccccc2)cc1	A549 viability inconclusive, TGFb inhibitor 10µM, Nrf2 inh inconclusive, ATXN viability inconclusive
CS(=O)(=O)c1cnc(-c2ccccc2)nc1-c1ccccc1Cl	none
O=C(Cc1ccc2c(c1)OCCO2)Nc1cc(C(F)(F)F)ccc1N1CCOCC1	Nrf2 inh inconclusive, ATXN viability inconclusive
CC1CCN(C(=O)CSc2nnc3c(n2)[nH]c2ccccc23)CC1	TGFb inhibitor inconclusive, Nrf2 inh 8.2µM
Cc1nc2ccc(CN(C)c3ccc(C(=O)N[C@@H](CCC(=O)O)C(=O)O)s3)cc2c(=O)[nH]1	ATXN2 expr inh 0.1µM (no result: HepG2 tox, A549 viability, TGFb inhibitor, Nrf2 inh)
CC(=O)N1c2ccc(S(=O)(=O)NCCc3cccc(C)c3)cc2CC1C (stereo not drawn)	Nrf2 inh 13µM
O=C(COc1ccc([N+](=O)[O-])cc1)Nc1cccnc1	Nrf2 inh inconclusive (no result: ATXN2 expr inh)
O=C(Nc1ccc(Cl)c(Cl)c1)Nc1nnc(CSc2ccccc2)s1	ATXN2 expr inh inconclusive, A549 viability inconclusive, TGFb inhibitor inconclusive, Nrf2 inh 7.31µM, ATXN viability inconclusive
COc1ccc(OC)c(C2c3c(-c4ccc(Br)cc4)n[nH]c3C(=O)N2c2ccc(Cl)cc2)c1 (stereo not drawn)	ATXN2 expr inh inconclusive, HepG2 tox 11µM, TGFb inhibitor 4µM, Nrf2 inh inconclusive (no result: ATXN viability)
